PfHsp90 yeast 2 – inhibits growth of yeast expressing Plasmodium falciparum Hsp90; inhibition, % at 9.4 µM; S. cerevisiae expressing PfHsp90, BacTiter-Glo ATP, 48 h; yeast lacking PDR1 and PDR3 efflux regulators; hit rate 0.32% among 310,000;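 active = every replicate shows inhibition above about 80%, whatever the replicate mean, limit read from the data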;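 also: 0% = DMSO neutral controls and 100% = 20 µM radicicol positive controls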
tim23-1 inh – growth inhibitors of tim23-1 mutant yeast. S. cerevisiae tim23-1 growth, BacTiter-Glo luminescence, 24 h. inhibition, % at 20 µM. hit rate 1.3% among 330,000. AID 463212;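 active = growth inhibition of the mutant yeast at or above 50%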;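 also: temperature-sensitive mutant grown at 25 °C; plate controls were DMSO-treated mutant yeast for no effect and medium wells lacking yeast for full effect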
TIM10 inh – inhibits growth of TIM10 yeast strain | S. cerevisiae TIM10 strain growth, BacTiter-Glo luminescence, 24 h | inhibition, % at 10 µM | hit rate 1.4% among 330,000;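 active = inhibition of 40% or more at the single tested concentration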;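 also: wild-type TIM10 isogenic control strain grown at permissive 25 °C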
tim10-1 inh – tim10-1 yeast growth inhibition; S. cerevisiae tim10-1 ts strain growth, BacTiter-Glo, 24 h; inhibition, % at 20 µM; hit rate 2.2% among 330,000;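 active = inhibition of at least 40%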;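 also: mutant grown at 25 °C; 0% = DMSO wells with yeast and 100% = wells holding no yeast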
SKKanGAS inh – SKKanGAS growth inhibition; S. pyogenes SKKanGAS, kanamycin growth, BacTiter-Glo, 6 h; inhibition, % at 7.5 µM; hit rate 1.3% among 300,000;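 active = mean replicate score, as percent of positive control median, at least 50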;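 also: strain carries kanamycin resistance gene driven by streptokinase promoter and grows in 40 µg/ml kanamycin; loss of luminescence reflects streptokinase promoter inhibition or plain growth inhibition; 0% = median of DMSO wells and 100% = positive control at its reference dose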
V-ATPase pHluor – regulators of yeast V-ATPase proton transport | hit rate 0.37% among 350,000 | S. cerevisiae, pHLuorin cytosolic pH fluorescence | AID 504577 | response, % at 10 µM; in the data active = response mostly above about 7.3%, no sharp cut-off; inactive = mostly below about 5.4%; also: actives read high
tim10-1 conf – confirmation of tim10-1 mutant yeast growth inhibitors; hit rate 56% among 7,400; AID 463213; inhibition, % at 20 µM; S. cerevisiae tim10-1 ts strain growth, BacTiter-Glo, 24 h; shares compounds with tim10-1 inh;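 active = inhibition of yeast growth at or above a set limit in either of two repeat tests at 20 µM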;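 also: tim10-1 mutant grown at permissive 25 °C to find synthetic lethal compounds; 0% = DMSO yeast wells and 100% = medium wells without yeast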
The depositor's hits bear a star. Rows were chosen to be rich in hits. Some 4.6% of all compounds tested hit in one or more screens of this group.

For CCNC(=O)NC(=O)C(C)Sc1nc2ccccc2n1CC(C)C (stereo not drawn) the results were PfHsp90 yeast 2 -10, tim23-1 inh 23, TIM10 inh 17, tim10-1 inh 22 and SKKanGAS inh 1.
`CCOC(=O)N1CCC(NC(=O)c2ccc3c(c2)N=C(C)c2c(C)ccc(C)c2S3)CC1` gave PfHsp90 yeast 2 -17, tim23-1 inh 45, TIM10 inh 22, tim10-1 inh 44*, SKKanGAS inh 9, V-ATPase pHluor 1 and tim10-1 conf 3.
O=C(Nc1ccc(S(=O)(=O)N2CCCC2)cc1)c1ccc(F)cc1 was read as PfHsp90 yeast 2 11 and V-ATPase pHluor 5.
`O=[N+]([O-])c1cc(CN2CCN(c3cccc(C(F)(F)F)c3)CC2)c2cccnc2c1O` gave PfHsp90 yeast 2 99*, tim23-1 inh 42, TIM10 inh 20, tim10-1 inh 48*, SKKanGAS inh 95*, V-ATPase pHluor 6 and tim10-1 conf 9.
`CCc1ccc(CNC(=O)CCCn2c(=O)c3cccn3c3cccnc32)cc1` gave PfHsp90 yeast 2 -9, tim23-1 inh 34, TIM10 inh 13, tim10-1 inh 46*, SKKanGAS inh -7, V-ATPase pHluor 7 and tim10-1 conf 6.
COc1cccc(N=C2CC(C)(C)CC(=O)/C2=C(/O)c2ccccc2)c1 was read as PfHsp90 yeast 2 -23, tim23-1 inh 38, TIM10 inh 13, tim10-1 inh 43*, SKKanGAS inh 11, V-ATPase pHluor 2 and tim10-1 conf 23.
Screening OCc1ccc(O)c2ncccc12 returned PfHsp90 yeast 2 12, tim23-1 inh -7, TIM10 inh -1, tim10-1 inh -15, SKKanGAS inh 5 and V-ATPase pHluor 2.
Screening COc1cccc(CNS(=O)(=O)c2ccc3c(c2)C(C)(C)C(=O)N3C)c1 returned PfHsp90 yeast 2 -4, tim23-1 inh 17, TIM10 inh 12, tim10-1 inh -5, SKKanGAS inh 4 and V-ATPase pHluor -5.
Screening O=C(c1ccc2c3n(nc2c1)-c1ccccc1CO3)N1CCCCC1 returned PfHsp90 yeast 2 34, tim23-1 inh 49, TIM10 inh 33, tim10-1 inh 51*, SKKanGAS inh 51*, V-ATPase pHluor 1 and tim10-1 conf 48*.
O=C(NCCCc1ccccc1)c1ccc(F)cc1 was read as PfHsp90 yeast 2 15, tim23-1 inh 14, TIM10 inh -3, tim10-1 inh 2, SKKanGAS inh -3 and V-ATPase pHluor -3.
C[C@@H](C[C@@H](O)[C@H](O)C(C)(C)O)[C@@H]1CC[C@]2(C)C3=CC[C@H]4C(C)(C)C(=O)CC[C@]4(C)[C@H]3CC[C@@]12C was read as PfHsp90 yeast 2 3, tim23-1 inh 28, TIM10 inh 18, tim10-1 inh 12, SKKanGAS inh 96* and V-ATPase pHluor 2.
`Nc1ccc(C(=O)N/N=C/c2cccc(Oc3ccccc3)c2)cc1` gave PfHsp90 yeast 2 -11, tim23-1 inh 36, TIM10 inh -2, tim10-1 inh -2, SKKanGAS inh -7 and V-ATPase pHluor -2.
Screening Cn1cnnc1SCC(=O)NC1CC1 returned tim23-1 inh 12, TIM10 inh 3, tim10-1 inh 3 and V-ATPase pHluor 0.
`Cc1ccc([N+](=O)[O-])cc1NC(=O)CN(C(=O)c1ccccc1Cl)C1CCCCC1` gave PfHsp90 yeast 2 -3, tim23-1 inh 31, TIM10 inh 20, tim10-1 inh 40*, SKKanGAS inh 11, V-ATPase pHluor 3 and tim10-1 conf 17.
For COc1ccc2oc(=O)c(-c3csc(Nc4cccc(O)c4)n3)cc2c1 the results were PfHsp90 yeast 2 103*, tim23-1 inh 35, TIM10 inh 35, tim10-1 inh 45*, SKKanGAS inh 27, V-ATPase pHluor 0 and tim10-1 conf 37*.
CC1(C)C(=O)Nc2ccccc2N1C(=O)COc1ccc(C#N)cc1 was read as PfHsp90 yeast 2 -17, tim23-1 inh -6, TIM10 inh 1, tim10-1 inh -11 and V-ATPase pHluor 2.
Screening O=C(OCC(=O)N1CCN(C(=O)c2ccco2)CC1)c1ccccc1NCCO returned PfHsp90 yeast 2 25, tim23-1 inh -2, TIM10 inh 8, tim10-1 inh -13, SKKanGAS inh 2 and V-ATPase pHluor 1.
O=C(N/N=C/c1c[nH]c2ccc(Br)cc12)c1ccn(Cc2ccc(Cl)cc2)n1 was read as tim23-1 inh -3, TIM10 inh -18, tim10-1 inh 11, SKKanGAS inh 26 and V-ATPase pHluor 2.
For Cc1cc(C)n(CC(O)Cn2c3ccc(Br)cc3c3cc(Br)ccc32)c(=O)n1 (stereo not drawn) the results were PfHsp90 yeast 2 -7, tim23-1 inh 46, TIM10 inh 23, tim10-1 inh 56*, SKKanGAS inh 29, V-ATPase pHluor 5 and tim10-1 conf 52*.
CC(C)=NOC(=O)c1ccc(-c2ccccc2)cc1 was read as PfHsp90 yeast 2 -23, tim23-1 inh 42, TIM10 inh 39, tim10-1 inh 54*, SKKanGAS inh 1, V-ATPase pHluor 2 and tim10-1 conf 42*.
`Nc1c(C(=O)NCc2ccc(Cl)cc2)sc2nc3c(c(C(F)(F)F)c12)CCC3` gave tim23-1 inh 30, TIM10 inh 4, tim10-1 inh 46*, SKKanGAS inh 28, V-ATPase pHluor -2 and tim10-1 conf 26.
For CCOC(=O)c1ccc(NC(=O)Cn2nc(C)c3ccccc3c2=O)cc1 the results were PfHsp90 yeast 2 7, tim23-1 inh -5, TIM10 inh -16, tim10-1 inh -19, SKKanGAS inh -1 and V-ATPase pHluor -1.
Screening N#Cc1ccsc1NC(=O)C1CCN(C(=O)c2ccc(Cl)cc2)CC1 returned PfHsp90 yeast 2 3, tim23-1 inh 21, TIM10 inh 10, tim10-1 inh 25, SKKanGAS inh 0 and V-ATPase pHluor 1.
CCCn1c2ccc(C)cc2c2n[nH]c(=S)nc21 was read as PfHsp90 yeast 2 -10, tim23-1 inh 48, TIM10 inh 17, tim10-1 inh 46*, SKKanGAS inh -3, V-ATPase pHluor -3 and tim10-1 conf -1.
For CCCCOc1ccc(OCCSc2nc3ccccc3n2CC(=O)O)cc1 the results were PfHsp90 yeast 2 3, tim23-1 inh 11, TIM10 inh 5, tim10-1 inh -5, SKKanGAS inh 7 and V-ATPase pHluor -3.
CCCCNC(=O)c1cc2cc(CC)ccc2[nH]1 was read as PfHsp90 yeast 2 -16, tim23-1 inh -5, TIM10 inh -2, tim10-1 inh 6, SKKanGAS inh -6 and V-ATPase pHluor 2.
`C=CCOc1ccccc1/C=c1\sc2nc(=O)c(C)nn2c1=O` gave PfHsp90 yeast 2 -7, tim23-1 inh 47, TIM10 inh 30, tim10-1 inh 45*, V-ATPase pHluor 2 and tim10-1 conf 50*.
N/C(=N\OC(=O)Cc1ccccc1)c1ccc([N+](=O)[O-])cc1 was read as PfHsp90 yeast 2 13, tim23-1 inh 30, TIM10 inh 20, tim10-1 inh 39, SKKanGAS inh 5 and V-ATPase pHluor -2.

High-throughput results as filed in PubChem.
